Assay results: PubChem BioAssay (Tox21)
Records with an inconclusive call do not appear. Calls of active or inactive are those of the source. Unless noted, calls come from the whole dose curve; as a rule, active = well fitted curve in the direction sought with a large enough effect in the repeat runs; inconclusive = weak or mixed curves; inactive = no such curve, though single readings can be large; an effect the other way counts as inactive or inconclusive.

Key:
[1] = qHTS assay to identify small molecule agonists of the TGF-beta/Smad signaling pathway (AID 1346859; active = well fitted activation curve with a large enough effect in the signal ratio in the repeat runs, not every such curve was filed as active; the % refers to the signal ratio; note: series mostly up to about 77 µM)
Outline: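 SBE-bla HEK293T cells plated overnight, then compound exposure for 5 h at 37 C. Beta-lactamase reporter read with LiveBLAzer B/G FRET substrate after 2 h at room temperature, fluorescence at 405 nm excitation, 460/530 nm emission.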

[2] = biological target: Thyrotropin-releasing hormone receptor (Homo sapiens) (UniProt P34981); assay: qHTS assay to identify small molecule antagonists of the thyrotropin-releasing hormone receptor (TRHR) signaling pathway (AID 1346877; active = well fitted inhibition curve with a large enough effect in the repeat runs, not every such curve was filed as active; note: series mostly up to about 51 µM)
Sequence of Thyrotropin-releasing hormone receptor (Homo sapiens) (P34981 whole entry, looked up): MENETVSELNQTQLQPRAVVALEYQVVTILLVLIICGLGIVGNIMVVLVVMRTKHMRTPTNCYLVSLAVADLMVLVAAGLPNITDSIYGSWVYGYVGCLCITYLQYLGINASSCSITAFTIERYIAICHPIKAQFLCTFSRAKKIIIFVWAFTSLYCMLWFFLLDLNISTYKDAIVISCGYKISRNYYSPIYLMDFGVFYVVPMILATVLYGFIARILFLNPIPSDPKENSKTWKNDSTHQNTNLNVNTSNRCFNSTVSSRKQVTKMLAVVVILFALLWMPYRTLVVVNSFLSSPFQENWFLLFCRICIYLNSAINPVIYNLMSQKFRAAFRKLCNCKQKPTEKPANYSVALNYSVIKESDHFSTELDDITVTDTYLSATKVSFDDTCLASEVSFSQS
Outline: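 Intracellular calcium fluorescence, read kinetically every second over 3 min, reports TRH-evoked signalling in HEK293 cells carrying TRHR. Test compounds were added 5 min ahead of a 1 nM TRH challenge.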

[3] = biological target: Thyrotropin-releasing hormone receptor (Homo sapiens) (UniProt P34981); assay: qHTS assay to identify small molecule agonists of the thyrotropin-releasing hormone receptor (TRHR) signaling pathway (AID 1346891; calls by dose curve; note: series mostly up to about 58 µM)
Outline: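 HEK293 cells expressing TRHR plated 18 h at 37 C/5% CO2, calcium dye-loaded 2 h at 37 C, then compound added (agonist mode); kinetic calcium fluorescence read 3 min at 1 s intervals; 15 concentrations in triplicate.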

[4] = Human pregnane X receptor (PXR) small molecule agonists, qHTS cell viability counter screen (AID 1346977); note: nearly all actives have a fitted effect of over 50% in size
Outline: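 PXR-Luc HepG2 cells (2,000/well, 5% charcoal-stripped FBS) preincubated 5 hr, then exposed to compounds 24 hr at 37 C. Viability read in the same wells by CellTiter-Fluor fluorescence, reagent added at 23 hr, 1 hr incubation.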

[5] = Caspase-3/7 induction in HepG2 cells by small molecules, qHTS assay (AID 1346978); note: nearly all actives have a fitted effect of over 15% in size
Outline: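 Wild-type HepG2 cells, 2,000/well, settled 5 hr at 37 C and 5% CO2, then compound-treated for 17 hr; caspase-3/7 activity read by luminescent Caspase-Glo 3/7 after 30 min at room temperature.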

[6] = Caspase-3/7 induction in CHO-K1 cells by small molecules, qHTS cell viability counter screen (AID 1346979); note: nearly all actives have a fitted effect of over 35% in size
Outline: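 Wild-type CHO-K1 cells (1,500/well) treated with compound after 5 h plating; after 16 h at 37C, viability read as CellTiter-Fluor fluorescence following 1 h reagent incubation, in the same wells as the caspase read.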

[7] = Caspase-3/7 induction in HepG2 cells by small molecules, qHTS cell viability counter screen (AID 1346981); note: series mostly up to about 92 µM; nearly all actives have a fitted effect of over 30% in size
Outline: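 HepG2, WT, 2,000 cells/well; 5 hr pre-incubation 37 C/5% CO2; compound pin-transferred from DMSO; 16 hr exposure; CellTiter-Fluor, 1 hr; fluorescence read.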

[8] = biological target: Nuclear receptor subfamily 1 group I member 2 (Homo sapiens) (UniProt O75469); assay: Human pregnane X receptor (PXR) small molecule agonists, qHTS assay (AID 1346982); note: nearly all actives have a fitted effect of over 35% in size
Sequence of Nuclear receptor subfamily 1 group I member 2 (Homo sapiens) (O75469 whole entry, looked up): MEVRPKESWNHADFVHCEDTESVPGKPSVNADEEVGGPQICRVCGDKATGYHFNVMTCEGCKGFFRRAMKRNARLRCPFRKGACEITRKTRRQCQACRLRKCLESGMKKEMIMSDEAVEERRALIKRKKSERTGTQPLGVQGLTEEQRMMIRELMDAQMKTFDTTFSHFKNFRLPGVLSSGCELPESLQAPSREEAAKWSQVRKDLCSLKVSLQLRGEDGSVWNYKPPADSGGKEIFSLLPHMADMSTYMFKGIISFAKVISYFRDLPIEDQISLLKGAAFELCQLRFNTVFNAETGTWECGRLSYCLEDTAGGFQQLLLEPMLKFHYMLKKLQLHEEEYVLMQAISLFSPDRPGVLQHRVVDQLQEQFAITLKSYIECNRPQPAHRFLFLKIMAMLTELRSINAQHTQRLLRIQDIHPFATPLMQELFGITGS
Outline: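 Luciferase signal from ONE-Glo (30 min, room temperature) measured activation of hPXR-driven CYP3A4 reporter expression in PXR-Luc HepG2 cells treated with compounds for 24 hr at 37 C.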

[9] = biological target: Nuclear receptor subfamily 1 group I member 2 (Rattus norvegicus) (UniProt Q9R1A7); assay: Rat pregnane X receptor (rPXR) activation by small molecules, qHTS assay (AID 1346983); conditions: rPXR luciferase reporter cells, One-Glo luminescence, 24 h; stronger effect = higher value; note: nearly all actives have a fitted effect of over 20% in size
Sequence of Nuclear receptor subfamily 1 group I member 2 (Rattus norvegicus) (Q9R1A7 whole entry, looked up): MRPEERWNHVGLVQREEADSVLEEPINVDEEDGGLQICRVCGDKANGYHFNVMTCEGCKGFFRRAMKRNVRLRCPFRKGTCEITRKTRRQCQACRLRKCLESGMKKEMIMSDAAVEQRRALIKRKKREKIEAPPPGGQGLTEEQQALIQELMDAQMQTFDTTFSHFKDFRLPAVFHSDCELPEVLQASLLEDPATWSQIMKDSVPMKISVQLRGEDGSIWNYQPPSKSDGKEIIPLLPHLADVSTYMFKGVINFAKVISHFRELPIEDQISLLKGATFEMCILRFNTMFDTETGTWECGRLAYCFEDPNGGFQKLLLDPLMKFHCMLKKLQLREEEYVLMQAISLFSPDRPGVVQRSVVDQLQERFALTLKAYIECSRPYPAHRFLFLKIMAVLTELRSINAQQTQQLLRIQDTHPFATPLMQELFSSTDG
Outline: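 Cell-based rPXR activation assay: rPXR cells, 2,000 per well, rested 5hr at 37 C, then exposed to compounds in DMSO for 24 hr at 37 C. Luciferase activity read by One-Glo luminescence after 30 min at room temperature.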

[10] = biological target: Nuclear receptor subfamily 1 group I member 2 (Homo sapiens) (UniProt O75469); assay: CYP3A4 induction through human pregnane X receptor (PXR) by small molecules, qHTS assay (AID 1346984); note: nearly all actives have a fitted effect of over 40% in size
Outline: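 Luminescence readout: luciferase signal after One-Glo (30 min, room temperature), following 3 h at 37C with 3uM final Luciferin-IPA P450 substrate. Cells were DPX-2 (HepG2, PXR/CYP3A4-luc co-transfected) dosed for 24 h.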

[11] = biological target: Nuclear receptor subfamily 1 group I member 2 (Homo sapiens) (UniProt O75469); assay: Human pregnane X receptor (PXR) activation by small molecules, qHTS assay (AID 1346985); note: nearly all actives have a fitted effect of over 40% in size
Outline: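 DPX-2 cells (HepG2 co-transfected with a PXR response element and a CYP3A4-promoter luciferase construct) were seeded at 2,000 per well, rested 5 hr at 37C, then exposed to DMSO-dissolved compounds for 24 hr. Activation was read as luciferase luminescence.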

[12] = biological target: Cytochrome P450 2D6 (Homo sapiens) (UniProt P10635); assay: Cytochrome P450 Family 2 Subfamily D Member 6 (CYP2D6) small molecule antagonists: luciferase reporter qHTS assay (AID 1671196); note: series mostly up to about 120 µM; nearly all actives have a fitted effect of over 50% in size
Sequence of Cytochrome P450 2D6 (Homo sapiens) (P10635 whole entry, looked up): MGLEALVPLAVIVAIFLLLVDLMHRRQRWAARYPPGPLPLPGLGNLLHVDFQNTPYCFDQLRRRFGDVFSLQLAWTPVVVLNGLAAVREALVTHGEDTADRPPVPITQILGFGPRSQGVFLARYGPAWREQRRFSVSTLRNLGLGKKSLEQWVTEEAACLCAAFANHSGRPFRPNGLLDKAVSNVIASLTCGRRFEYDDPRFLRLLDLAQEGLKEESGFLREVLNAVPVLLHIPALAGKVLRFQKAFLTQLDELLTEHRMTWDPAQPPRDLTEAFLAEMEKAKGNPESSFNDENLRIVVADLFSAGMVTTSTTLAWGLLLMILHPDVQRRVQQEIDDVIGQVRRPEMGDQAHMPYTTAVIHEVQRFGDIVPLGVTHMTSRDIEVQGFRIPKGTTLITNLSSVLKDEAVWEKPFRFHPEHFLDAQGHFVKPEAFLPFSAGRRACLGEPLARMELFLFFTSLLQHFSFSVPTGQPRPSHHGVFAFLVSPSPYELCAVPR
Outline: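 Read-out is luminescence from luciferin formed by CYP2D6 turnover of a proluciferin substrate, recorded as relative luminescence units. Reactions ran 1 h at room temperature after NADPH regeneration solution was added.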

[13] = biological target: Cytochrome P450 2C19 (Homo sapiens) (UniProt P33261); assay: Cytochrome P450 Family 2 Subfamily C Member 19 (CYP2C19) small molecule antagonists: luciferase reporter qHTS assay (AID 1671197); note: nearly all actives have a fitted effect of over 65% in size; note: potency is the fitted concentration of half-maximal effect
Sequence of Cytochrome P450 2C19 (Homo sapiens) (P33261 whole entry, looked up): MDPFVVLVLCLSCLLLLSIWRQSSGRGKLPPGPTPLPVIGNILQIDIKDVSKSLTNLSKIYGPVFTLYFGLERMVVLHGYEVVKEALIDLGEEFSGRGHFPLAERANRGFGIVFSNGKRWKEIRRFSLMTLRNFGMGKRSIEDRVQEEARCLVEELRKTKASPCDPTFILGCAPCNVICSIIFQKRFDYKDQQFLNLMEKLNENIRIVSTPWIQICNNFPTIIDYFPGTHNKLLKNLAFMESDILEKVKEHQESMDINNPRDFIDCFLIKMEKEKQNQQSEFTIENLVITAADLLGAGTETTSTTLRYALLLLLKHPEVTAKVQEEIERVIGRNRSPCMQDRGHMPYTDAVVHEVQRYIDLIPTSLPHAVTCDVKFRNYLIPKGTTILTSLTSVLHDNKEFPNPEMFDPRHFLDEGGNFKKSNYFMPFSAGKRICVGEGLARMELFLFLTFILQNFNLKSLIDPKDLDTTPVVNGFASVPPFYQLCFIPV
Outline: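 First, compounds are pinned into enzyme-substrate mix and held 10 min at room temperature. Second, NADPH regeneration solution is added and plates incubate 1 h at 37C. Third, detection reagent is added and luminescence read after 20 min.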

[14] = biological target: Cytochrome P450 2C9 (Homo sapiens) (UniProt P11712); assay: Cytochrome P450 Family 2 Subfamily C Member 9 (CYP2C9) small molecule antagonists: luciferase reporter qHTS assay (AID 1671198); note: nearly all actives have a fitted effect of over 50% in size; note: potency is the fitted concentration of half-maximal effect
Sequence of Cytochrome P450 2C9 (Homo sapiens) (P11712 whole entry, looked up): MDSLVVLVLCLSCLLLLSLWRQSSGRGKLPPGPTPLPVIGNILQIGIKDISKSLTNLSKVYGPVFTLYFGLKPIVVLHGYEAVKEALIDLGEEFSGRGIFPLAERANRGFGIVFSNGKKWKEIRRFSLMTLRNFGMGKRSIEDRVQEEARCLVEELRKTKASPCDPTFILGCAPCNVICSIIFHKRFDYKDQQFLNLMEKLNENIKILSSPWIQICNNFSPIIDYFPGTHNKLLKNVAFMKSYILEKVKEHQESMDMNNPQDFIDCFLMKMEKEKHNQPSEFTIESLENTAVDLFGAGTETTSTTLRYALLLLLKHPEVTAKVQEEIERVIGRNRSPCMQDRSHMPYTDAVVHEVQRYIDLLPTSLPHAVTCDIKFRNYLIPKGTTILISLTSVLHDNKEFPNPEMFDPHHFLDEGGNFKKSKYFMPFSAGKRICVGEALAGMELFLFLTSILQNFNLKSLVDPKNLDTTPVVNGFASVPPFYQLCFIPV
Outline: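 P450-Glo proluciferin substrate with CYP2C9 enzyme; 10 min RT preincubation, then NADPH regeneration 1 h at 37C; luciferin detection reagent 20 min RT, luminescence in relative luminescence units.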

[15] = biological target: Cytochrome P450 1A2 (Homo sapiens) (UniProt P05177); assay: Cytochrome P450 Family 1 Subfamily A Member 2 (CYP1A2) small molecule antagonists: luciferase reporter qHTS assay (AID 1671199); note: nearly all actives have a fitted effect of over 50% in size; note: potency is the fitted concentration of half-maximal effect
Sequence of Cytochrome P450 1A2 (Homo sapiens) (P05177 whole entry, looked up): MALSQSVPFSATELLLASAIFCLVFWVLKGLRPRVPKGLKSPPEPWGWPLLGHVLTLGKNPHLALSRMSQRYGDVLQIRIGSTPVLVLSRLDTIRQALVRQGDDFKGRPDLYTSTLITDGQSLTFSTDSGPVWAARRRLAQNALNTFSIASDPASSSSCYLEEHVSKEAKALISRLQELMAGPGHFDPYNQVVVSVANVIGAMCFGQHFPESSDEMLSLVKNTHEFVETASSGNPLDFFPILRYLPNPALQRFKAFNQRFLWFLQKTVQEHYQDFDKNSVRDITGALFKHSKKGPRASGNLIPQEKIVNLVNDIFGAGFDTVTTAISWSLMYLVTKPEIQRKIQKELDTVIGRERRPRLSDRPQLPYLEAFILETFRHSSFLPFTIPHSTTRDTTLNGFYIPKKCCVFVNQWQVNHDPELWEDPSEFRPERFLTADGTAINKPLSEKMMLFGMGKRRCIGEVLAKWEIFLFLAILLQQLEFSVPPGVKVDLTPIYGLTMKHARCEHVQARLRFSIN
Outline: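 P450-Glo CYP1A2, 1536-well qHTS: enzyme/proluciferin substrate + cpd (DMSO), 10 min RT; NADPH regen, 1 h RT; detection reagent, 20 min; luminescence, RLU.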

[16] = biological target: Voltage-gated inwardly rectifying potassium channel KCNH2 (Homo sapiens) (UniProt Q12809); assay: Human Ether-a-go-go-Related Gene (hERG) channel small molecule antagonists: fluorescence cell-based qHTS assay (AID 1671200)
Sequence of Voltage-gated inwardly rectifying potassium channel KCNH2 (Homo sapiens) (Q12809 whole entry, looked up): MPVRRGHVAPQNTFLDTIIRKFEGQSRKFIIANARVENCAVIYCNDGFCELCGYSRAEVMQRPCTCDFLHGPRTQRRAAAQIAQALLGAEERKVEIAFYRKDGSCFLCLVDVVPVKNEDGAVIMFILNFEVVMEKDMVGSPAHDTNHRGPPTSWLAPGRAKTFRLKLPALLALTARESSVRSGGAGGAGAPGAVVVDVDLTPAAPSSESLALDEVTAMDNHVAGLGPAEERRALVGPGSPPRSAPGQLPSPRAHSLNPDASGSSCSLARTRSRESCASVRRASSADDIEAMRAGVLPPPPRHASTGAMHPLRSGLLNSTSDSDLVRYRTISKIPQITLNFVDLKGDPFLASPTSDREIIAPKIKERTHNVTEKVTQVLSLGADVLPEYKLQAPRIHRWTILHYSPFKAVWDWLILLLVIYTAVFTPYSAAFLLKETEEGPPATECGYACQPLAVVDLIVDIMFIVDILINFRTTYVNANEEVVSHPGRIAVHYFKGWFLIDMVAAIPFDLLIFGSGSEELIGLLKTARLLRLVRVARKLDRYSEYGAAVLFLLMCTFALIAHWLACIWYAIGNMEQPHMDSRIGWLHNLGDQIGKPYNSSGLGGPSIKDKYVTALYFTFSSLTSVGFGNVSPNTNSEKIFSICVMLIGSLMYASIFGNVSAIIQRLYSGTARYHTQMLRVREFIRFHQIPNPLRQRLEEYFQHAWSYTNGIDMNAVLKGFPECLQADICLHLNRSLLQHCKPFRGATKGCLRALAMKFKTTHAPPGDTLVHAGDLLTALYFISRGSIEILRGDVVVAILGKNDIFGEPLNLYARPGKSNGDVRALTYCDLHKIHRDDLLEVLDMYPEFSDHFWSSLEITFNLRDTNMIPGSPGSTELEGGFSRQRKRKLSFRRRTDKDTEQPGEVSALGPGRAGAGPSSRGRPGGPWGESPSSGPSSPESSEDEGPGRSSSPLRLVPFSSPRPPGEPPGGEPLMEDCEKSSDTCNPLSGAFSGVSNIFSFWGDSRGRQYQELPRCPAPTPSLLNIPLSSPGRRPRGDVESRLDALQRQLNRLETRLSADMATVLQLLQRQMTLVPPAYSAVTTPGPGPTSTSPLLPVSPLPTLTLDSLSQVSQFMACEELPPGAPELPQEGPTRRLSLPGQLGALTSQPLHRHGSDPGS
Outline: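 hERG-U2OS cells plated overnight at 37 C, loaded with FluxOR II dye 1 h at RT in dark; after 10 min, thallium stimulus added. Fluorescence (480/540 nm) read kinetically for 2 min at 1 s intervals.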

[17] = biological target: Cytochrome P450 3A4 (Homo sapiens) (UniProt P08684); assay: Cytochrome P450 Family 3 Subfamily A Member 4 (CYP3A4) small molecule antagonists: luciferase reporter qHTS assay (AID 1671201); note: nearly all actives have a fitted effect of over 50% in size; note: potency is the fitted concentration of half-maximal effect
Sequence of Cytochrome P450 3A4 (Homo sapiens) (P08684 whole entry, looked up): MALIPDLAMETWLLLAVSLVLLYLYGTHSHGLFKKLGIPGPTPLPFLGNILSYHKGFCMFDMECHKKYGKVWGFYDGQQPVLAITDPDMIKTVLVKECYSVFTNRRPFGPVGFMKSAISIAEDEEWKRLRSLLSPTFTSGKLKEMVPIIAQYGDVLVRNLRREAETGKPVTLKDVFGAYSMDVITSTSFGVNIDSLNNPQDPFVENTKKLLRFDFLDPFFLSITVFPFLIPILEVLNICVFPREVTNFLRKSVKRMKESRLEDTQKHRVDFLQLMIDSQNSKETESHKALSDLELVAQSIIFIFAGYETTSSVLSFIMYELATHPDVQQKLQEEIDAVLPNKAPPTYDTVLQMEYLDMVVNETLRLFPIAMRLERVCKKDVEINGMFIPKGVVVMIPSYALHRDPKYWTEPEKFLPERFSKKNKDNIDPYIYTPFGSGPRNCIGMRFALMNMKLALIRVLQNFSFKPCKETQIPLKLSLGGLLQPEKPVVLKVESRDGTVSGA
Outline: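 P450-Glo CYP3A4 luminescent assay: compounds preincubated 10 min at room temperature with enzyme and proluciferin substrate, NADPH regeneration added, 1 h room-temperature reaction, stopped with luciferin detection reagent; luminescence read after 20 min. Ketoconazole positive control.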

[18] = Caspase-3/7 induction in CHO-K1 cells by small molecules, qHTS assay (AID 1346980); note: nearly all actives have a fitted effect of over 15% in size
Outline: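 Wild-type CHO-K1 cells exposed to compounds for 17hr at 37 C, 5% CO2. Caspase-3/7 activity then measured by Caspase-Glo 3/7 luminescence after 30min at room temperature.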
% is set by controls: 0 for no effect and ±100 for the full control effect.

O=C(NCN1CCOCC1)c1cnccn1
inactive: outcome [1] | outcome [2] | outcome [3] | outcome [4] | outcome [5] | Potency [6] | outcome [7] | Potency [8] | max activation [9] -1.75% | Potency [10] | Potency [11] | Potency [12] | Potency [13] | Potency [14] | Potency [15] | Potency [16] | Potency [17]

CN(C)CCCO[C@@H]1[C@H]2OC(C)(C)O[C@H]2O[C@@H]1C(O)CO (some centres undefined)
inactive: outcome [1] | outcome [2] | outcome [3] | outcome [4] | Potency [6] | outcome [18] | outcome [7] | Potency [8] | max activation [9] -3.96% | Potency [10] | Potency [11] | Potency [13] | Potency [14] | Potency [15] | Potency [16] | Potency [17]

O=Cc1cc2ccccc2o1
active: Potency [15] 31.7 µM
inactive: outcome [1] | outcome [2] | outcome [3] | outcome [4] | outcome [5] | Potency [6] | outcome [18] | Potency [8] | Potency [12] | Potency [14] | Potency [16] | Potency [17]

O=C(CCCCC(=O)Nc1c(I)cc(I)c(C(=O)O)c1I)Nc1c(I)cc(I)c(C(=O)O)c1I
inactive: outcome [1] | outcome [2] | outcome [3] | outcome [4] | outcome [5] | outcome [18] | outcome [7] | Potency [8] | Potency [12] | Potency [14] | Potency [15] | Potency [16] | Potency [17]

COc1cc(OC)nc(O[C@H](C(=O)O)C(OC)(c2ccccc2)c2ccccc2)n1
inactive: outcome [1] | outcome [2] | outcome [3] | outcome [4] | outcome [5] | Potency [6] | outcome [7] | Potency [8] | Potency [12] | Potency [13] | Potency [15] | Potency [16] | Potency [17]

O=C=NCC1CCCC(CN=C=O)C1 (centres undefined)
inactive: outcome [1] | outcome [2] | outcome [3] | outcome [4] | outcome [5] | Potency [6] | outcome [18] | outcome [7] | Potency [15] | Potency [16]
active: Potency [13] 71 µM | Potency [14] 10 µM | Potency [17] 2.83 µM

C=CCCCCCCCCC(=O)OCCCC
inactive: outcome [1] | outcome [2] | outcome [3] | outcome [4] | outcome [5] | Potency [6] | outcome [18] | Potency [8] | Potency [12] | Potency [16] | Potency [17]
active: Potency [13] 56.4 µM

CCCCC1CCC(O)CC1 (centres undefined)
inactive: outcome [1] | outcome [2] | outcome [3] | outcome [4] | outcome [5] | Potency [6] | outcome [7] | Potency [8] | Potency [13] | Potency [14] | Potency [16] | Potency [17]
